# According to PubChem BioAssay AID602288 (National Center for Advancing Translational Sciences (NCATS), 2012):
# Inconclusive results are not listed. Active and inactive are the calls of the source. Calls come from the whole dose curve; as a rule, active = well fitted cell-killing curve with a large enough effect (not every such curve was filed as active); inconclusive = small, poorly fitted or top-dose-only effect, or another doubt; inactive = no such curve, though single readings can be large or run the other way.
# Experiment: qHTS Assay for Agonists of the Relaxin Receptor RXFP1: Cytotoxicity SAR
# Conditions: HEK293-RXFP1 viability, ATPLite luminescence, 72 h; series mostly up to 78.1 µM
# From the text: The relaxin hormone is involved in the variety of biological functions in normal tissues and diseases. The role of relaxin is well-established in female reproduction and parturition, mammary gland and endometrial development, maintenance of myometrial quiescence during pregnancy. Relaxin signaling through its G protein-coupled receptor (GPCR) RXFP1 results in ECM remodeling through regulation of collagen deposition, cell invasiveness, proliferation and overall tissue homeostasis. […] Recombinant human relaxin (rhRlx) is currently being tested in clinical trials as a protective agent in congestive heart failure, in treating severe preeclampsia, and as an anti-fibrotic agent in systemic sclerosis. In the primary screen, upon relaxin binding RXFP1 activation leads to the activation of adenylate cyclase (AC) via Gs. cAMP will activate PKA, which phosphorylates many signaling proteins. Thus, detection of cAMP increase is an easy and reliable indication of relaxin receptor activation. To screen for agonists of the relaxin receptor, a HEK293T cell line stably transfected with RXFP1 was used. RXFP1 activation was assayed by changes in cAMP levels as detected with a time-resolved fluorescence energy transfer (TR-FRET) cAMP detection kit. We conducted this followup assay to measure the effect of the lead candidates on cell health by measuring ATP levels (ATPLite). NIH Chemical Genomics Center [NCGC] NIH Molecular Libraries Probe Production Centers Network [MLPCN] MLPCN Grant: R03 MH085705-01A1 Assay Submitter (PI): Alexander Agoulnik
# In this assay, the luciferase enzyme catalyzes the conversion of the added substrate D-luciferin to oxyluciferin and light with ATP. Thus, the emitted light is proportional to the ATP concentration. To evaluate the cytotoxic properties of the compounds, HEK293-RXFP1 cells were incubated with compounds for 72 h in growth media (DMEM 10% FBS, 1x Pen/Strep, 0.5 mg/mL G418) in 384-well format. After compound incubation, the levels of ATP in each well were measured with the addition of the ATPLite assay reagent.
row,SMILES,Potency
1,COc1ccccc1Nc1ccccc1C(=O)Nc1cccc(C(F)(F)F)c1,23.6 µM (active)
2,CCC(CC)C(=O)Nc1ccccc1C(=O)Nc1cccc(C(F)(F)F)c1,9.4 µM (active)
3,COCCOc1ccccc1C(=O)Nc1ccccc1C(=O)Nc1cccc(C(F)(F)F)c1,inactive
4,O=C(Nc1ccccc1C(=O)Nc1cccc(C(F)(F)F)c1)c1ccccc1Cl,11.8 µM (active)
5,Cc1cccc(NC(=O)c2ccccc2NC(=O)C2CCCCC2)c1,23.6 µM (active)
6,O=C(Nc1cccc(-c2ccccc2)c1)c1ccccc1NC(=O)C1CCCCC1,14.9 µM (active)
7,CCOc1ccccc1C(=O)Nc1ncccc1C(=O)Nc1cccc(S(=O)(=O)C(F)(F)F)c1,18.8 µM (active)
